A selection: hits, their analogues and other compounds. The true share with any hit is near 19%.
ELG1 repair inh = qHTS screen for small molecules that inhibit ELG1-dependent DNA repair in human embryonic kidney (HEK293T) cells expressing luciferase-tagged ELG1; HEK293T ELG1-luciferase reporter, luminescence, 16 h; DNA damage induced by 5-fluorouridine; Potency, µM (titrated, usually from 46.1 µM), without a hit: at the highest dose activity change, negative = inhibition, actives largely listed as inhibitors; 330,000 tested, 2.3% active; note: potency is the fitted concentration of half-maximal effect; nearly all actives have a fitted effect of over 55% in size
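Step one: seed 2,000 cells per well. Step two: pin-transfer compound or DMSO alongside 5-fluorouridine. Step three: incubate 16 hr, 37 °C, 5% CO2. Step four: add ONE-Glo, wait 30 min, read luminescence.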
IL1B secr inh = qHTS for Inhibitors of Inflammasome Signaling: IL-1-beta AlphaLISA Primary Screen. THP-1 LPS/ATP IL-1B secretion, AlphaLISA, 16 h; hits give low values. activity change, % at 57.5 µM. 360,000 tested, 4.7% active; in the data active = activity change below about -50%; inconclusive = mostly about -30% to -49%
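Secreted IL-1B measured by AlphaLISA bead assay after 16 h compound exposure of THP-1 cells; compounds (final up to 57.5 uM) added 1 h before LPS (250 ng/mL) and ATP (1.25 mM) stimulation; lower signal means less secretion.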
DT40 TDP1 no CPT = qHTS for Inhibitors of human tyrosyl-DNA phosphodiesterase 1 (TDP1): qHTS in cells in absence of CPT | DT40 Tdp1-/- hTDP1 cells, no CPT, ATP luminescence, 48 h | Potency, µM (highest dose often 46.2 µM), without a hit: top-dose activity change, negative = growth inhibition, most hits filed as inhibitors | 420,000 tested, 15% active | AID 686978, 2013; note: potency is the fitted concentration of half-maximal effect; nearly all actives have a fitted effect of over 55% in size
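Chicken DT40 Tdp1-/- cells complemented with human TDP1, screened without camptothecin (DMSO vehicle only), 400 cells/well. Compounds pin-transferred, cells incubated at 37 °C for at least 48 hr. Growth read as ATP-dependent luminescence (CellTiter-Glo, 30 min at RT).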
HT1080 IDH1KD tx = qHTS for induction of synthetic lethality in tumor cells producing 2HG: qHTS for the HT-1080-IDH1KD cell line. HT-1080 IDH1 knockdown viability, ATP luminescence, 48 h. Potency, µM (series often up to 46.1 µM), inactives show at the top dose activity, negative = toxicity, actives largely listed as cytotoxic. 360,000 tested, 2% active;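 note: potency is the fitted concentration of half-maximal effect; 0% = DMSO wells and -100% = cell-free medium wells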
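After a 2 h attachment period, IDH1KD HT-1080 cells took pin-transferred compound for 48 h at 37 °C; ATP-based luminescence after 10 min room-temperature reagent incubation reported viability.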
HT1080NT lethal = qHTS for induction of synthetic lethality in tumor cells producing 2HG: qHTS for the HT-1080-NT fibrosarcoma cell line; Potency, µM (top dose mostly 46.1 µM), without a hit: at the top dose activity, negative = less viability, most hits filed as cytotoxic; AID 686970, 2013; HT-1080-NT fibrosarcoma viability, CellTiter-Glo ATP luminescence, 48 h; 360,000 tested, 1.6% active;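 note: NT is the 2HG producing partner of a matched IDH1 knockdown line; potency is the fitted concentration of half-maximal effect; 0% = DMSO-treated cells and -100% = media-only wells without cells; nearly all actives have a fitted effect of over 55% in size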
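Compounds were tested in concentration-response format on HT-1080-NT cells for 48 hours at 37 degrees C. Cell viability came from CellTiter-Glo luminescence; curves were classified by r2, response magnitude and activity.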
DT40 TDP1 CPT = qHTS for Inhibitors of human tyrosyl-DNA phosphodiesterase 1 (TDP1): qHTS in cells in presence of CPT; chicken DT40 Tdp1-/-;hTDP1 cells + 20 nM CPT, ATP luminescence, 48 h; Potency, µM (highest dose often 46.2 µM), inactives show at the highest dose activity change, negative = growth inhibition, actives largely listed as inhibitors; 420,000 tested, 12% active; note: potency is the fitted concentration of half-maximal effect; nearly all actives have a fitted effect of over 55% in size
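Cell growth measured by CellTiter-Glo luminescence after a minimum 48 h, 37 C compound exposure with 20 nM CPT in Tdp1-knockout DT40 cells stably expressing hTDP1, seeded 400/well; qHTS titration format.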
The depositor's hits bear a star; i = inactive; ? = inconclusive; nt = no result given. Unless noted, calls come from the whole dose curve; as a rule, active = well fitted curve in the direction sought with a large enough effect; inconclusive = small, poorly fitted or top-dose-only effect, or another doubt; inactive = no such curve, though single readings can be large; an effect the other way counts as inactive or inconclusive. Unless noted, % is set by controls: 0 for no effect and ±100 for the full control effect.

SMILES | ELG1 repair inh | IL1B secr inh | DT40 TDP1 no CPT | HT1080 IDH1KD tx | HT1080NT lethal | DT40 TDP1 CPT
O=C(C[n+]1ccc2ccccc2c1)Nc1cc(C(F)(F)F)ccc1Cl | 14% | -58* | ? | -19% | -5% | 21µM*
O=C(Cc1ccc(N2CCNC2=O)cc1)N1CCCC(Nc2ccc(F)c(F)c2)C1 (stereo unspecified) | 2% | 63 | 3.7µM* | 2.9µM* | 3.3µM* | 2.3µM*
COc1cccc2oc(-c3ccc(O)cc3)cc(=O)c12 | nt | nt | -23% | nt | nt | 2%
C(#CCN1CCCC1)CC(c1ccccc1)c1ccccc1 | 6% | -64* | 16µM* | ? | ? | ?
COCc1cccc(-c2csc(C(NC(C)=O)c3cccc(F)c3)n2)c1 (stereo unspecified) | nt | -16 | -14% | 27% | 24% | -25%
COc1ccc(-n2nc(C(=O)NCC(=O)NCCCN3CCOCC3)c3ccccc3c2=O)cc1 | 0% | -17 | -12% | 8% | -1% | -22%
CC1(C)Cc2ccccc2C2CC(O)C(=O)N21 (stereo unspecified) | 0% | -1 | ? | 19% | 7% | 15µM*
CCOc1ccc(NC(=O)Cn2c(CCC(=O)O)ccc2-c2ccc(C)cc2)cc1 | nt | nt | ? | nt | nt | -17%
COc1ccc2[nH]c(=O)c(CN(CC3CCCO3)C(=O)Nc3ccccc3OC)cc2c1 (stereo unspecified) | ? | -62* | 10µM* | ? | ? | 13µM*
COc1cc(/C=C(\C#N)c2nc3ccccc3s2)ccc1OCC(=O)Nc1ccccc1 | 4% | 34 | 4.6µM* | 7% | 9% | 5.2µM*
Nc1nc(Nc2cccc(Cl)c2)n[nH]1 | 14% | -5 | -9% | 14% | 3% | ?
COc1ccc(NC(=O)c2cc(C3CC3)nc3c2c(C)nn3-c2ccccc2)c(OC)c1 | nt | nt | ? | nt | nt | -20%
CC(=O)c1ccc(NC(=O)CSc2nnc3ccc(-c4ccc(F)cc4)nn23)cc1 | nt | nt | 2% | nt | nt | -9%
COC(=O)c1ccc(NC(=O)CC2C(=O)N(c3ccc(Cl)cc3)C(=O)N2Cc2cccs2)cc1 (stereo unspecified) | nt | nt | ? | nt | nt | 23µM*
O=C(N=C1SC2CS(=O)(=O)CC2N1c1ccccc1C(F)(F)F)C1CCCO1 (stereo unspecified) | 7% | 17 | 23% | 12% | 3% | -20%
CC[C@H](NC(=O)CC[C@H]1O[C@@H](n2cnc3c(NC(=O)c4ccccc4)ncnc32)[C@H](O)[C@@H]1O)c1ccccc1 | nt | 0 | -1% | 7% | 29% | -29%
Cc1ccc(CNS(=O)(=O)c2cc3[nH]c(=O)c(=O)[nH]c3cc2C)cc1 | nt | nt | -5% | nt | nt | 6%
COc1cc(/C=C2\COC/C(=C\c3ccc(O)c(OC)c3)C2=O)ccc1O | ? | -100* | 3.3µM* | ? | ? | 3.3µM*
COc1ccc(NC(=O)[C@@H]2CC=C[C@@H]3CCN(Cc4ccc(Cl)c(Cl)c4)C(=O)[C@@H]32)cc1 | nt | ? | ? | ? | -30% | ?

Assay outcomes as filed in PubChem.
